# Reference: paper PMC7862700, “An all-to-all approach to the identification of sequence-specific readers for epigenetic DNA modifications on cytosine”
# Legend:
# Assay in all cases: DAPPL (digital affinity profiling via proximity ligation, sequencing); 10 mM Tris-HCl pH 7.5, 50 mM NaCl, 1 mM DTT, 4% glycerol, room temperature, 30 min; GST-TFs on glutathione beads, 16-mer random dsDNA library, 0.1% formaldehyde crosslink after washing; high values mean tight binding
# FLI1 = target: T1, FLI1 (Homo sapiens, UniProt Q01543 1-452); details: protein: recombinant; tags: N-terminal GST; dsDNA, one strand shown
# T1 sequence: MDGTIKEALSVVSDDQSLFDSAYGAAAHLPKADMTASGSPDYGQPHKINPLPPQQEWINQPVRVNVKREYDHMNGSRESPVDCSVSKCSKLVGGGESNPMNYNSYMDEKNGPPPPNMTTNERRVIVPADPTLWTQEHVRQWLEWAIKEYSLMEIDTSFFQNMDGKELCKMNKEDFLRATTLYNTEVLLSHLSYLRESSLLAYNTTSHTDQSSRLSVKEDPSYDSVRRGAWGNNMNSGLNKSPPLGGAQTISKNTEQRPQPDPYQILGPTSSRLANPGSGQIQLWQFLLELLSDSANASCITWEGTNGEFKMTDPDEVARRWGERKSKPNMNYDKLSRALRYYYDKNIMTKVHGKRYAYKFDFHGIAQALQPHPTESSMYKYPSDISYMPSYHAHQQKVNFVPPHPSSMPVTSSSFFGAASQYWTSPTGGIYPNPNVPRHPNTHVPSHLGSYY
# Method in brief: (§1)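 GST fusions of human transcription factors were expressed in yeast and captured with glutathione beads. Once given DNA barcodes and pooled alongside a tag-only sample, they were incubated for 30 min at room temperature with 200 nmole of a random double-stranded 16-mer DNA library in Tris/NaCl/DTT/glycerol buffer, then washed, crosslinked (0.1% formaldehyde), proximity-ligated, PCR-amplified and sequenced on an Illumina NextSeq500. The binding signal of each hexamer is its read frequency for a factor divided by its frequency for the tag-only sample.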
# ELK1 = target: T2, ELK1 (Homo sapiens, UniProt P19419 1-428); details: protein: recombinant; tags: N-terminal GST; dsDNA, one strand shown
# T2 sequence: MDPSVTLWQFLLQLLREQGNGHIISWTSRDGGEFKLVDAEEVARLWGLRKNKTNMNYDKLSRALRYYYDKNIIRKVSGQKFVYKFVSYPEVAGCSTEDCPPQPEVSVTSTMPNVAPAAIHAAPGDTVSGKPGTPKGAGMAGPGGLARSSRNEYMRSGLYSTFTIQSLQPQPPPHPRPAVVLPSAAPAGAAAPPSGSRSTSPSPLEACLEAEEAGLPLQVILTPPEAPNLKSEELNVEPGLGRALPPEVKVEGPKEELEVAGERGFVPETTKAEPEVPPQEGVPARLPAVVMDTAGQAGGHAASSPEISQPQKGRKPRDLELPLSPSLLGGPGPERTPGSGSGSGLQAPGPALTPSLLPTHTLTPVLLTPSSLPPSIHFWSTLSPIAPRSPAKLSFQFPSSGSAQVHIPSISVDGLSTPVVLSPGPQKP
# Method in brief: as §1
# GABPA = target: T3, GABPA (Homo sapiens, UniProt Q06546 1-454); details: protein: recombinant; tags: N-terminal GST; dsDNA, one strand shown
# T3 sequence: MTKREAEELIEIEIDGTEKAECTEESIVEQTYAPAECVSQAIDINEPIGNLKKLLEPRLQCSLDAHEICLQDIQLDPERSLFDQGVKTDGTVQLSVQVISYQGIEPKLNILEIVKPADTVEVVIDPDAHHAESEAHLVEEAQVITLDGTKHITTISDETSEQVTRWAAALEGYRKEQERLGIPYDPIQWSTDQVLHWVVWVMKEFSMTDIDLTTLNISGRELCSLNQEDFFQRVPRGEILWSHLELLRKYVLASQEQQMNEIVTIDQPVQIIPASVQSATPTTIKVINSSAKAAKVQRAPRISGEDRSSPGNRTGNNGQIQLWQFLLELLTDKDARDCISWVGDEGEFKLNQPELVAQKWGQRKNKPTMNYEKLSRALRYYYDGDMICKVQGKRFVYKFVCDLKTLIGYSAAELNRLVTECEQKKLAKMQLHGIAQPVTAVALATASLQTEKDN
# Method in brief: as §1
# ERG = target: T4, ERG (Homo sapiens, UniProt P11308 1-479); details: protein: recombinant; tags: N-terminal GST; dsDNA, one strand shown
# T4 sequence: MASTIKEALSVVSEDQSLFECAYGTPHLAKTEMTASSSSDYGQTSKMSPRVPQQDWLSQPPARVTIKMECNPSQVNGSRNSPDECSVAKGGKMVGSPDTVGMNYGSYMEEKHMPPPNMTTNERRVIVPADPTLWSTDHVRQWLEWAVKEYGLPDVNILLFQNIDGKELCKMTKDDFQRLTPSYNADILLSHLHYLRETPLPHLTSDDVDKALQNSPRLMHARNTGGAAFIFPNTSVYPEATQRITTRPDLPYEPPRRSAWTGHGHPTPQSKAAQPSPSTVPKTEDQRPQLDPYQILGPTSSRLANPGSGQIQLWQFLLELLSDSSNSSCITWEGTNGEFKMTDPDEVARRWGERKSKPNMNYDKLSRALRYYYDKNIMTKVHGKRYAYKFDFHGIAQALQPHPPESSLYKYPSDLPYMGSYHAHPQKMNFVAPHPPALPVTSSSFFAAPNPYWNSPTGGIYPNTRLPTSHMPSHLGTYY
# Method in brief: as §1
# ELF1 = ELF1 (Homo sapiens, UniProt P32519 1-619); details: protein: recombinant; tags: N-terminal GST; dsDNA, one strand shown
# ELF1, sequence (P32519 whole entry): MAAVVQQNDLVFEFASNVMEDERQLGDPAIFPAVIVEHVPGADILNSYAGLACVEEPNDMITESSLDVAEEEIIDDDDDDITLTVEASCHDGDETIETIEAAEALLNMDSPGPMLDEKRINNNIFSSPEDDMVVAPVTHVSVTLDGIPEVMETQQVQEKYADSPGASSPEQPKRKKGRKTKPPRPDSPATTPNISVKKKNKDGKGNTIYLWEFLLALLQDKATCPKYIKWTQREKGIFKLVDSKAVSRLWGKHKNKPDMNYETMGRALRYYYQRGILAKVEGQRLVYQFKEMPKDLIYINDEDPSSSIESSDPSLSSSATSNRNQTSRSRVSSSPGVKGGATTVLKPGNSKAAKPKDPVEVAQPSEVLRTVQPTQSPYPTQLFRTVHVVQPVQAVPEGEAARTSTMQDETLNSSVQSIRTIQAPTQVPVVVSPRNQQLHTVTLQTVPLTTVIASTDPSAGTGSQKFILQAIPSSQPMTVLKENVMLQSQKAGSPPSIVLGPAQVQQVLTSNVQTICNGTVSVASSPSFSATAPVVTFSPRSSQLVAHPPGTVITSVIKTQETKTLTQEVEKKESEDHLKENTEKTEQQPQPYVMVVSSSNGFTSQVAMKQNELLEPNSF
# Method in brief: as §1
# EHF = target: T5, EHF (Homo sapiens, UniProt Q9NZC4 1-300); details: protein: recombinant; tags: N-terminal GST; dsDNA, one strand shown
# T5 sequence: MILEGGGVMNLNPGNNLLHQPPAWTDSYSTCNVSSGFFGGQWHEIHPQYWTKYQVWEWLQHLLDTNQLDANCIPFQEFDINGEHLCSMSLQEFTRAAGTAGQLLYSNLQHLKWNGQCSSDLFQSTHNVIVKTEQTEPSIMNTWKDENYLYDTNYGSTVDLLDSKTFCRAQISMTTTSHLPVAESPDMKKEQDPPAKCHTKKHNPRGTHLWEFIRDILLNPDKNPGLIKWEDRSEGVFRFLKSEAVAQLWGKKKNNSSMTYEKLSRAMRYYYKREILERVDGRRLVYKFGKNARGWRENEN
# Method in brief: as §1
# SPI1 = SPI1 (Homo sapiens, UniProt P17947 1-270); details: protein: recombinant; tags: N-terminal GST; dsDNA, one strand shown
# Method in brief: as §1
# SPIB = SPIB (Homo sapiens, UniProt Q01892 1-262); details: protein: recombinant; tags: N-terminal GST; dsDNA, one strand shown
# SPIB, sequence (Q01892 whole entry): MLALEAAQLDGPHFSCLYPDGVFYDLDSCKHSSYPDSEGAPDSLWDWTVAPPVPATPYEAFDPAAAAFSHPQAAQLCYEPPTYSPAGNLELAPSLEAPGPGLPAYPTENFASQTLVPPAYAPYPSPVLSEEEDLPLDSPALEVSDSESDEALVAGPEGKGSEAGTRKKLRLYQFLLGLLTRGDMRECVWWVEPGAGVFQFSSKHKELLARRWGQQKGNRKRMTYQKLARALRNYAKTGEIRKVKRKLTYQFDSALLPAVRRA
# Method in brief: as §1
# ELK3 = target: T6, ELK3 (Homo sapiens, UniProt P41970 1-407); details: protein: recombinant; tags: N-terminal GST; dsDNA, one strand shown
# T6 sequence: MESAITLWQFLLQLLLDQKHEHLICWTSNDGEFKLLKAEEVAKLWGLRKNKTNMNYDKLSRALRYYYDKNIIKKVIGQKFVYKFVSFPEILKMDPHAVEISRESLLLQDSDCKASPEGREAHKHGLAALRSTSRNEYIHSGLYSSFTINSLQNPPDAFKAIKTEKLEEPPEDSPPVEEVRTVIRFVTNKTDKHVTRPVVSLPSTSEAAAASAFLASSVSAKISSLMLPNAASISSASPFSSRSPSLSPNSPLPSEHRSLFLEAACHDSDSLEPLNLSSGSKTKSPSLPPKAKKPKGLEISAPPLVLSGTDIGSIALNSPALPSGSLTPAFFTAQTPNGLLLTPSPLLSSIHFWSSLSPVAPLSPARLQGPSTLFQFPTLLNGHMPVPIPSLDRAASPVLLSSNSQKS
# Method in brief: as §1
# FEV = target: T7, FEV (Homo sapiens, UniProt Q99581 1-238); details: protein: recombinant; tags: N-terminal GST; dsDNA, one strand shown
# T7 sequence: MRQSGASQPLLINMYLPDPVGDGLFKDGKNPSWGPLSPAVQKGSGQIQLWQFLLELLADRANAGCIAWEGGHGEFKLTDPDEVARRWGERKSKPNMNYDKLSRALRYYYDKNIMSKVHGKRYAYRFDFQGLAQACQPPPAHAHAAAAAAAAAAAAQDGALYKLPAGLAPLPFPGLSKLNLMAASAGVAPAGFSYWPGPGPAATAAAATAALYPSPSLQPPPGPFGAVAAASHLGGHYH
# Method in brief: as §1
# ETV5 = ETV5 (Homo sapiens, UniProt P41161 1-510); details: protein: recombinant; tags: N-terminal GST; dsDNA, one strand shown
# ETV5, sequence (P41161 whole entry): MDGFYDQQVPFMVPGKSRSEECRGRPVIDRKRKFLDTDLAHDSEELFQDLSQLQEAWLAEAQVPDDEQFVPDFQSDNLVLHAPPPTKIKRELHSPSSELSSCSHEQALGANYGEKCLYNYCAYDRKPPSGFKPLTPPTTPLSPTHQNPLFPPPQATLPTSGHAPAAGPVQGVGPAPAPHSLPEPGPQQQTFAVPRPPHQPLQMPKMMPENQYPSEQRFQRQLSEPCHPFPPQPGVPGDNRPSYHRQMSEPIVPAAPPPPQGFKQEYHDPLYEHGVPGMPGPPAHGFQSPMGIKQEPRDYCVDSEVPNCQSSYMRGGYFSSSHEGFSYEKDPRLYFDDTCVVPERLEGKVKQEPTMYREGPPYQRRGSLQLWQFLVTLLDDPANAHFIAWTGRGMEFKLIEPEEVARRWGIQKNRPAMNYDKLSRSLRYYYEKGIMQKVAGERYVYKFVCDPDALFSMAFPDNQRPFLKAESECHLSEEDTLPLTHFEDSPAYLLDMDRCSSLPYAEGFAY
# Method in brief: as §1
# HSF1 = HSF1 (Homo sapiens, UniProt Q00613 1-529); details: protein: recombinant; tags: N-terminal GST; chain copies: 3; dsDNA, one strand shown
# HSF1, sequence (Q00613 whole entry): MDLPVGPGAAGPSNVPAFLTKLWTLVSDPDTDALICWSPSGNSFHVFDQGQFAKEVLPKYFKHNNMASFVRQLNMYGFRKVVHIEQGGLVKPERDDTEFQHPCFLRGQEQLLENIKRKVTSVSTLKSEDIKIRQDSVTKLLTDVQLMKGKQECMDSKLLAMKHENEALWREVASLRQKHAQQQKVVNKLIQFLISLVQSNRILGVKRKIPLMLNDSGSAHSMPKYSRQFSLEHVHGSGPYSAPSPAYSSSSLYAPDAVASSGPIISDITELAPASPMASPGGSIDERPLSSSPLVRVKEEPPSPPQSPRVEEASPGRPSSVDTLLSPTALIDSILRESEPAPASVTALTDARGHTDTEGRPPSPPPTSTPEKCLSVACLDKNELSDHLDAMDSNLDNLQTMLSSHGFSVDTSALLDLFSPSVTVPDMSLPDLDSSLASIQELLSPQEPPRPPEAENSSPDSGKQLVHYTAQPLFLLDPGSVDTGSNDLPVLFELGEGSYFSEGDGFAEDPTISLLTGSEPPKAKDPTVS
# Method in brief: as §1
# SPIC = target: T8, SPIC (Homo sapiens, UniProt Q8N5J4 1-248); details: protein: recombinant; tags: N-terminal GST; dsDNA, one strand shown
# T8 sequence: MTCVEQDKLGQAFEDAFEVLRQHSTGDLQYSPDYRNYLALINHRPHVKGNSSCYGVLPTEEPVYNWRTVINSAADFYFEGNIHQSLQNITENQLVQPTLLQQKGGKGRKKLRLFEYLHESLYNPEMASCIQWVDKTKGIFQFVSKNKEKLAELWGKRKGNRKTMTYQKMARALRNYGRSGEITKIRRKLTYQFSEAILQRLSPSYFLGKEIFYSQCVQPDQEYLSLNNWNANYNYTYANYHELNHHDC
# Method in brief: as §1
# ELF4 = ELF4 (Homo sapiens, UniProt Q99607 1-663); details: protein: recombinant; tags: N-terminal GST; dsDNA, one strand shown
# ELF4, sequence (Q99607 whole entry): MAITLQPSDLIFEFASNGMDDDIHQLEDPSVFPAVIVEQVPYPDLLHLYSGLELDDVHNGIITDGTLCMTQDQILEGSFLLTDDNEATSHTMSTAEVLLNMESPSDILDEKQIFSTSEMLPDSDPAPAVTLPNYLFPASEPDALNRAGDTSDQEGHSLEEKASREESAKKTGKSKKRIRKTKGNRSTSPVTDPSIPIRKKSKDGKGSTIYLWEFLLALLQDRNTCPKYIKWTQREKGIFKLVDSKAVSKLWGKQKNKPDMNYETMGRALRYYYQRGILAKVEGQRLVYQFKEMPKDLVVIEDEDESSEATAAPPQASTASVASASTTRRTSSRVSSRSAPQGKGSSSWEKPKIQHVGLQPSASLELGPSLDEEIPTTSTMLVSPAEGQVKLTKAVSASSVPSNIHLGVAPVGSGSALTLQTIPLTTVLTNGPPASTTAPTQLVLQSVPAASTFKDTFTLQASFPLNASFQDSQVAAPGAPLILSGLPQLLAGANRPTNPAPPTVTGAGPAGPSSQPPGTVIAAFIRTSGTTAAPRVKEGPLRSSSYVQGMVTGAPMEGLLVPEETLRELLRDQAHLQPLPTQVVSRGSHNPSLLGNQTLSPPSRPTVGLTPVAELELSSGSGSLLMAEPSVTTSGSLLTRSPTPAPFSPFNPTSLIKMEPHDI
# Method in brief: as §1
# ELK4 = target: T9, ELK4 (Homo sapiens, UniProt P28324-2 1-405); details: protein: recombinant; tags: N-terminal GST; dsDNA, one strand shown
# T9 sequence: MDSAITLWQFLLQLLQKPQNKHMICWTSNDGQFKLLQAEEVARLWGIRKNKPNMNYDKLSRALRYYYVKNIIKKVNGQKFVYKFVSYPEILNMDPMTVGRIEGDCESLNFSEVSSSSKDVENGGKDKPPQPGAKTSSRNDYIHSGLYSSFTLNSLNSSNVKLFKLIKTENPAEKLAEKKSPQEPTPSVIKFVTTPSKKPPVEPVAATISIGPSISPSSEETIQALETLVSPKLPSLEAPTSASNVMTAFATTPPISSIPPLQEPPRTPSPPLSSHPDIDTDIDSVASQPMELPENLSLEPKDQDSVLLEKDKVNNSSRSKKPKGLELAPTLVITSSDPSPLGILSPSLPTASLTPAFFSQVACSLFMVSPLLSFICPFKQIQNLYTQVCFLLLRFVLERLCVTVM
# Method in brief: as §1
# ETV2 = target: T10, ETV2 (Homo sapiens, UniProt O00321 1-342); details: protein: recombinant; tags: N-terminal GST; dsDNA, one strand shown
# T10 sequence: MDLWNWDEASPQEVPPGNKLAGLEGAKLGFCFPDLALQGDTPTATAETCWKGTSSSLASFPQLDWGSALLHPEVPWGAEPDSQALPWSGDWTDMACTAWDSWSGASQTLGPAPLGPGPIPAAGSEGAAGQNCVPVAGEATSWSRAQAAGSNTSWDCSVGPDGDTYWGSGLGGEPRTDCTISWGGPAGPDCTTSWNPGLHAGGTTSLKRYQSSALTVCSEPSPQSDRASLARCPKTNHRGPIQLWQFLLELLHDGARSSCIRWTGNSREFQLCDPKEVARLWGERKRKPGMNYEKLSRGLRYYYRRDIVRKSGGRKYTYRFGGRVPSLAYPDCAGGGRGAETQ
# Method in brief: as §1
# ELF3 = target: T11, ELF3 (Homo sapiens, UniProt P78545 1-371); details: protein: recombinant; tags: N-terminal GST; dsDNA, one strand shown
# T11 sequence: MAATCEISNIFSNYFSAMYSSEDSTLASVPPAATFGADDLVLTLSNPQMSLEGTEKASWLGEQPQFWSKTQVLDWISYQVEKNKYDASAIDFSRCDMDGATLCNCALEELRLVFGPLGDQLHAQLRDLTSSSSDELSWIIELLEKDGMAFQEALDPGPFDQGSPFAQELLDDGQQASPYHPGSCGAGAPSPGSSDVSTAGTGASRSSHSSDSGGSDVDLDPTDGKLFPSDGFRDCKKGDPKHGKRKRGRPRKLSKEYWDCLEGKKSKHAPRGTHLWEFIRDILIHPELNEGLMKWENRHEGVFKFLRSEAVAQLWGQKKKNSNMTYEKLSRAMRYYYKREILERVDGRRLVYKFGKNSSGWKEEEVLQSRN
# Method in brief: as §1
# CRX = CRX (Homo sapiens, UniProt O43186 1-299); details: protein: recombinant; tags: N-terminal GST; dsDNA, one strand shown
# CRX, sequence (O43186 whole entry): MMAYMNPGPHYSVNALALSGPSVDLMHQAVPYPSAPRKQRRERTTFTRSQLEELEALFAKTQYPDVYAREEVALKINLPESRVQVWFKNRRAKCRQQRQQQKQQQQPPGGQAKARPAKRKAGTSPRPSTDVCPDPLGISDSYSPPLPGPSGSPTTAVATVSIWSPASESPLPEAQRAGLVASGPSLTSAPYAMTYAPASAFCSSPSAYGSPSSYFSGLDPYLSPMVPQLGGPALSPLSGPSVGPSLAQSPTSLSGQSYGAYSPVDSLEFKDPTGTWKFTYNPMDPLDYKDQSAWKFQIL
# Method in brief: as §1
# ETV1 = ETV1 (Homo sapiens, UniProt P50549 1-477); details: protein: recombinant; tags: N-terminal GST; dsDNA, one strand shown
# ETV1, sequence (P50549 whole entry): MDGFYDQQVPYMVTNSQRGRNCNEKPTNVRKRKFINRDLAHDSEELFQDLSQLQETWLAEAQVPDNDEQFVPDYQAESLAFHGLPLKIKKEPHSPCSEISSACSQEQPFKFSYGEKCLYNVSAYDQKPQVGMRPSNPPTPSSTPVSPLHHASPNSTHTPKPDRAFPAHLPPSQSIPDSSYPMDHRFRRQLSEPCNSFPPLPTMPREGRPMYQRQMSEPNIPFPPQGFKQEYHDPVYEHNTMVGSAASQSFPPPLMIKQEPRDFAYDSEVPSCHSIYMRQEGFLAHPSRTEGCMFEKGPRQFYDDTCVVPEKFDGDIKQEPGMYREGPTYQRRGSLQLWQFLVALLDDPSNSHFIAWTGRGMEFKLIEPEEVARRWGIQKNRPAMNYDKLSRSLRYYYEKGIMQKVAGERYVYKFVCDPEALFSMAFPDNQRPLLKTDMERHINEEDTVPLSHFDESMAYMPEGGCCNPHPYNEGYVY
# Method in brief: as §1
sequence,measurement,setting,value
AGAAGC,binding signal,FLI1,"1.11 fold enrichment (6-mer frequency, TF over GST control)"
same,binding signal,ELK1,"1.15 fold enrichment (6-mer frequency, TF over GST control)"
same,binding signal,GABPA,"1.12 fold enrichment (6-mer frequency, TF over GST control)"
same,binding signal,ERG,"1.16 fold enrichment (6-mer frequency, TF over GST control)"
same,binding signal,ELF1,"1.08 fold enrichment (6-mer frequency, TF over GST control)"
same,binding signal,EHF,"1.21 fold enrichment (6-mer frequency, TF over GST control)"
same,binding signal,SPI1,"1.22 fold enrichment (6-mer frequency, TF over GST control)"
same,binding signal,SPIB,"1.15 fold enrichment (6-mer frequency, TF over GST control)"
same,binding signal,ELK3,"1.1 fold enrichment (6-mer frequency, TF over GST control)"
same,binding signal,FEV,"1.14 fold enrichment (6-mer frequency, TF over GST control)"
same,binding signal,ETV5,"1.12 fold enrichment (6-mer frequency, TF over GST control)"
same,binding signal,HSF1,"1.96 fold enrichment (6-mer frequency, TF over GST control)"
same,binding signal,SPIC,"1.28 fold enrichment (6-mer frequency, TF over GST control)"
same,binding signal,ELF4,"1.13 fold enrichment (6-mer frequency, TF over GST control)"
same,binding signal,ELK4,"1.07 fold enrichment (6-mer frequency, TF over GST control)"
same,binding signal,ETV2,"1.22 fold enrichment (6-mer frequency, TF over GST control)"
same,binding signal,ELF3,"1.09 fold enrichment (6-mer frequency, TF over GST control)"
same,binding signal,CRX,"1.32 fold enrichment (6-mer frequency, TF over GST control)"
same,binding signal,ETV1,"1.11 fold enrichment (6-mer frequency, TF over GST control)"
